Screening results: PubChem BioAssay, National Center for Advancing Translational Sciences (NCATS)
Compounds with a hit are over-represented: about 14% of the library has one in this group of screens.
MARV entry inh: Marburg virus entry inhibition; Potency, µM (doses to about 37.8 µM), without a hit: at the top dose activity change, negative = inhibition, usual class: inhibitors; Marburg virus pseudotyped entry inhibition, cell reporter; hit rate 1.8% among 300,000; calls by dose curve; tested in HEK293 cells; also: potency is read from the fitted curve at half-maximal effect
Lassa entry inh: inhibitors of Lassa virus binding or cell entry; Lassa virus pseudotype entry inhibition, cell reporter; Potency, µM (top dose mostly 37.9 µM), for the others: at the top dose activity change, negative = inhibition, usual class: inhibitors; hit rate 1.2% among 300,000; calls by dose curve; tested in HEK293 cells; also: potency is read from the fitted curve at half-maximal effect; nearly all actives have a fitted effect of over 50% in size
HCV inhibitor: inhibitors of hepatitis C virus infection | Huh7.5.1 HCVcc-Cre infection, luciferase reporter, 44 h | Potency, µM (top dose mostly 41.8 µM), inactives show top-dose activity change, negative = inhibition, hits mostly inhibitors | hit rate 3.4% among 340,000 | AID 651820; also: potency is read from the fitted curve at half-maximal effect
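1,000 cells/well; 4 h culture; + compound; + HCVcc-Cre (~0.5 moi); 44 h; luciferase substrate, RT 15 min; read 15 sec.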
HCMV inh: human cytomegalovirus inhibition. HFF cells, HCMV-luciferase reporter, 72 h; active compounds read low. hit rate 4.5% among 410,000. activity change, negative = inhibition, % at 57.5 µM. AID 1259415; in the data active = activity change below about -60%; inconclusive = no clear call, values can overlap the other calls; inactive = above about -39%
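Cell-based, HFFs, 1000 cells/well, 16 h 37C; cpds in DMSO + HCMV-luc, MOI 1 PFU/cell; 72 h 37C; OneGlo luminescence after 5 min RT; norm. to buffer vs Salinomycin 10uM.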
Pf growth 96h: P. falciparum growth inhibition at 96 hour, primary screen for plastid delayed-death inhibitors; P. falciparum luciferase reporter growth, 96 h; Potency, µM (titrated, usually from 28.7 µM), for the others: at the top dose activity change, negative = inhibition, usual class: inhibitors; hit rate 6.9% among 320,000; AID 504834; also: potency is read from the fitted curve at half-maximal effect
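Compounds incubated with erythrocytes infected by luciferase-expressing P. falciparum (2% hematocrit, 0.05% parasitemia final) for 96 hours, 37 C in 5% CO2. Growth inhibition scored as decreased luciferase luminescence.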
Pf growth 48h: P. falciparum growth inhibition at 48 hours (one generation); P. falciparum luciferase growth in erythrocytes, 48 h; Potency, µM (titrated, usually from 28.7 µM), inactives show at the highest dose activity change, negative = inhibition, actives largely listed as inhibitors; hit rate 5.9% among 310,000; also: potency is read from the fitted curve at half-maximal effect
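Firefly luciferase activity from engineered P. falciparum reports growth; inhibitors lower the luminescent signal. Cultures contained 2% hematocrit erythrocytes at 0.1% final parasitemia.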
The depositor's hits bear a star; ? = inconclusive; nt = no result given; ! = not active in a repeat; [ ] = another dose, or the depositor's remark. Unless noted, calls follow the shape of the dose curve; as a rule, active = well fitted inhibition curve with a large enough effect; inconclusive = small, poorly fitted or top-dose-only effect, or another doubt; inactive = no such curve, though single readings can be large or run the other way. % is scaled to controls: 0 for no effect and ±100 for the full control effect.

SMILES	MARV entry inh	Lassa entry inh	HCV inhibitor	HCMV inh	Pf growth 96h	Pf growth 48h
Cc1sc2nc(CN3CCCC3)nc(NCc3ccncc3)c2c1C	?	8%	7%	37	?	?
Cc1cc(Cl)c(OCCOCCN2CCN(C)CC2)c(Br)c1	?	-29%[46.1 µM]	?	3	32%	0%
Cn1nc(C(=O)NCc2ccccc2CN2CCCC2)c2ccccc2c1=O	?	-14%	?	-4	15µM*	?
O=C(N/N=C/c1ccncc1)c1ccc(COc2cccc3cccnc23)cc1	?	3%[46.1 µM]	-9%	4	?	8.3µM*
CCOCCCNC(=O)c1cc2c(=O)[nH]c3ccccc3c2n1C	11%[46.1 µM]	-9%[46.1 µM]	nt	-4	nt	nt
COc1ccc(C2C(C(=O)Nc3ccccc3)=C(C)Nc3nc(-c4ccccc4Cl)nn32)cc1OC (configuration not stated)	?	?	nt	1	nt	nt
Cc1ccc(-c2nn3c(-c4ccco4)nnc3c3ccccc23)cc1S(=O)(=O)NCC1CCCO1 (configuration not stated)	?	-16%	5%	-35	-24%	?
CCc1ccc2[nH]cc(C(=O)OCCOC)c(=O)c2c1	-14%	16%	17%	-27	10µM*	1.5µM*
COc1cc2[nH]c(=S)nc(NCc3ccc(C)cc3)c2cc1OC	nt	nt	-11%	?	13µM*	?
Cc1ccc(NC(=O)Cn2c(=O)n(Cc3ccccc3)c(=O)c3c(C)c(C(=O)N(C)C)sc32)c(C)c1	nt	18%[46.1 µM]	nt	-23	nt	nt
CN(NC(=O)C(C)(C)C)c1nc(-c2ccccc2)nnc1C(F)(F)F	10%	10%	16%	-63*	23%	nt
O=C(NCCN1CCCC1)c1ccc(Cn2c(=S)[nH]c3cc4c(cc3c2=O)OCO4)cc1	?	15%	?	19	nt	?
CCOc1ccc(S(=O)(=O)N2CCCC(C(=O)NCc3ccco3)C2)cc1 (configuration not stated)	nt	nt	-6%	12	6%	-6%
CCn1cc(C(=O)N2CCc3ccccc3C2)c(=O)c2cc(S(=O)(=O)N3CCCCC3)ccc21	-3%	-1%	nt	1	-26%	?
CC(C)(C)c1ccc(Cn2nnc3c(=O)[nH]c(C4CCCN(C(=O)c5cccs5)C4)nc32)cc1 (configuration not stated)	-28%	-24%	-8%	-23	4.1µM*	?
O=C(c1ccc2c(c1)N(Cc1ccccc1)C(=O)c1ccccc1S2(=O)=O)N1CCCCCC1	-24%[46.1 µM]	?	nt	-37	nt	nt
COCCn1c(C)cc(/C=C(\C#N)C(=O)OCC(=O)N(C)c2c(N)n(Cc3ccccc3)c(=O)[nH]c2=O)c1C	0%	9%	14%	8	13µM*	?
CCNc1ccc(Br)cc(C(=O)/C=C/c2ccc(Cl)cc2Cl)c1=O	?	?	8.9µM*	-103*	-109%	?
COc1ccc(N=C(C)c2c(O)[nH]c(=O)[nH]c2=O)cc1	nt	nt	13%	10	-6%	25%
CC(=O)N1CCCc2cc(S(=O)(=O)N3CCC(C(=O)NCc4cccc(C)c4)CC3)ccc21	nt	-19%[46.1 µM]	nt	-3	nt	nt
CC1=Nc2cc(C(=O)NCc3ccco3)ccc2Sc2ccc(C)cc21	-41%	?	?	-92*	1.9µM*	4.1µM*
COc1cccc(C(=O)Nc2cc(C)on2)c1	nt	nt	nt	40	nt	nt
Cc1ccc(NNC(=O)c2ccno2)cc1Cl	nt	nt	11µM*	-15	?	-15%
CC1Cc2ccccc2N1Cc1cc(=O)c(OCC(=O)NCCc2ccccc2)co1 (configuration not stated)	?	?	?	-28	?	13µM*
O=C(N/N=C/c1ccco1)c1ccccc1OCc1ccc(Br)cc1	?	8%	?	-26	13µM*	2%
SMILES	MARV entry inh	Lassa entry inh	HCV inhibitor	HCMV inh	Pf growth 96h	Pf growth 48h
O=C(CN1C(=O)NC2(CCCC2)C1=O)Nc1nc(-c2ccc(F)cc2)cs1	?	?	13µM*	4	-15%	nt
O=C(Nc1cccc(NC(=O)C2CCCO2)c1)C1CCCO1 (configuration not stated)	nt	nt	20%	-28	2%	42%
Cc1ccc(NC(=O)c2c(C)nn(-c3ccccc3)c2-n2cccc2)c(Cl)c1	21%[46.1 µM]	-20%[46.1 µM]	nt	-10	nt	nt
CC(CN(C)C)CN1c2ccccc2Sc2ccc(C(F)(F)F)cc21 (configuration not stated)	nt	nt	nt	nt	?	15µM*
O=C(NC1(C(=O)NC2CCCC2)CCCCC1)c1ccc2c(c1)OCO2	?	?	7%	1	9.3µM*	-17%
O=C(NC1CCCCC1)c1nnc2n1CCN(Cc1cccc(C(F)(F)F)c1)C2	nt	nt	nt	21	nt	nt
CCOC(=O)C1CCCN(C/C(O)=C(\C#N)c2nc(-c3ccccc3)cs2)C1 (configuration not stated)	9%	5%	4%	-7	13µM*	28%
COc1ccccc1OCc1ccc(C(=O)N2N=C(C(F)F)CC2(O)C(F)F)o1 (configuration not stated)	-30%	1%	17%	30	nt	16%
COCCCN1C(=O)C(CC(=O)NCc2cccs2)CC(C(=O)N(C)C)=C1C (configuration not stated)	nt	nt	nt	-6	nt	nt
Cc1c(C)n(Cc2ccccc2)c2ccc(C(=O)OCCCN(C)C)cc12	10µM*	?	?	-63*	4.1µM*	?
COc1ccc(OCc2cccc(C(=O)NN)c2)cc1	4.1µM*	?	10%	105	197%	343%
CC(C)CC(=O)NC(NC(=S)Nc1ccccc1)C(Cl)(Cl)Cl (configuration not stated)	?	nt	0%	53	3%	13µM*
Fc1ccc(CSc2nc3ncc(Br)cc3[nH]2)cc1	1%	-29%	2%	26	9.3µM*	nt
COc1ccc(CC(=O)Nc2nccs2)cc1OC	-26%	14%	?	57	18%	?
COc1ccc(CCN2C(=O)CN(C3CCCCCC3)C(=O)C2c2ccc(OC(C)C)c(OC)c2)cc1OC (configuration not stated)	nt	11%[46.1 µM]	nt	-31	nt	nt
Cc1ccc(C)c(S(=O)(=O)N2CCN(C(=O)/C=C/c3ccco3)CC2)c1	nt	nt	-5%	7	-91%	?
O=C(CSc1nc(Nc2ccccc2)nc(N2CCOCC2)n1)Nc1ccccc1Cl	?	4.6µM*	?	?	9%	?
CC1CCCN(C2(O)C(=O)Nc3c(C(F)(F)F)cccc32)C1 (configuration not stated)	nt	nt	8%	0	-13%	4.1µM*
O=C(Nc1nc(-c2ccccc2Cl)cs1)c1cccnc1	-15%	4%	32µM*	-12	nt	?
